We go through nine compounds from PubChem BioAssay (Tox21).

“And” between values parts separate entries of the source, which are not always exact repeats. Identical values can stand only once. Inconclusive results are not listed. Some structures have more than one record in an assay (separate samples or runs), and their calls can disagree. The source made the active and inactive calls. Unless noted, calls come from the whole dose curve; as a rule, active = well fitted curve in the direction sought with a large enough effect in the repeat runs; inconclusive = weak or mixed curves; inactive = no such curve, though single readings can be large; an effect the other way counts as inactive or inconclusive.

Test [1] can be described thus: qHTS assay to identify small molecule antagonists of the glucocorticoid receptor (GR) signaling pathway - cell viability counter screen (AID 720693; note: nearly all actives have a fitted effect of over 55% in size). (Quantitative high-throughput screening tests each substance at several concentrations.)
Test [2] in a line: qHTS assay for identifying genotoxic compounds that show differential cytotoxicity against isogenic chicken DT40 cell lines with known DNA damage response pathways - wild type cell line (AID 743012). Note: nearly all actives have a fitted effect of over 60% in size. Note: potency is the fitted concentration of half-maximal effect. An outline of the steps: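 Wild type DT40, 300 cells/well, ~0.5 h settle at 37 C/5% CO2; compounds in DMSO added by pintool; 40 h at 37 C/5% CO2; CellTiter-Glo, 30 min RT; luminescence.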

The nature of test [3]: qHTS assay for identifying genotoxic compounds that show differential cytotoxicity against isogenic chicken DT40 cell lines with known DNA damage response pathways - Rev3 mutant cell line (AID 743014). Note: nearly all actives have a fitted effect of over 55% in size. Note: potency is the fitted concentration of half-maximal effect.
Test [4] in a line: qHTS assay for identifying genotoxic compounds that show differential cytotoxicity against isogenic chicken DT40 cell lines with known DNA damage response pathways - Rad54/Ku70 mutant cell line (AID 743015). Note: nearly all actives have a fitted effect of over 60% in size. Note: potency is the fitted concentration of half-maximal effect.
A short description of test [5]: qHTS assay to identify small molecule antagonists of the androgen receptor (AR) signaling pathway - cell viability counter screen (AID 743033; note: nearly all actives have a fitted effect of over 45% in size).
Test [6] is described as follows: qHTS assay to identify small molecule antagonists of the androgen receptor (AR) signaling pathway using the MDA cell line - cell viability counter screen (AID 743041; note: nearly all actives have a fitted effect of over 45% in size; note: potency is the fitted concentration of half-maximal effect). An outline of the steps: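 MDA-kb2 AR-luc cells (MMTV-luciferase, AR/GR responsive) treated with compounds plus R1881 agonist for 16 h at 37C. CellTiter-Fluor added at 15.5 h; fluorescence read after 30 min in the same wells.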

Test [7] is described as follows: qHTS assay to identify small molecule antagonists of the thyroid receptor (TR) signaling pathway - cell viability counter screen (AID 743064). Note: nearly all actives have a fitted effect of over 50% in size. Note: potency is the fitted concentration of half-maximal effect. The procedure, abridged:
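Rat GH3 pituitary tumor cells stably expressing two TR response elements driving luciferase were plated, rested 4 h, then dosed with library compounds and T3 (1 nM final). After 23.5 h at 37 °C, CellTiter-Fluor was added for 30 min and fluorescence recorded.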

Test [8] in a line: qHTS assay to identify small molecule antagonists of the thyroid receptor (TR) signaling pathway (AID 743065). Note: series mostly up to about 70 µM; nearly all actives have a fitted effect of over 55% in size. An outline of the steps:
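GH3.TRE-Luc rat pituitary cells (two TREs driving luciferase) were dosed with compound, then stimulated with 1 nM T3 (final) for 23.5 h at 37 C. ONE-Glo luminescence was the read-out, with CellTiter-Fluor fluorescence as the cytotoxicity counter-screen.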

The subject of test [9] is thyroid hormone receptor (rat, GH3 cells). As to the kind of experiment: qHTS assay to identify small molecule agonists of the thyroid receptor (TR) signaling pathway (AID 743066; calls by dose curve).
Test [10] can be described thus: qHTS assay to identify small molecule antagonists of the estrogen receptor alpha (ER-alpha) signaling pathway - cell viability counter screen (AID 743074; calls by dose curve;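 note: HEK293 cells carrying ER-alpha-UAS-bla reporter stimulated with 17beta-estradiol; nearly all actives have a fitted effect of over 45% in size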).
Test [11] can be described thus: qHTS assay to identify small molecule antagonists of the estrogen receptor alpha (ER-alpha) signaling pathway using the BG1 cell line - cell viability counter screen (AID 743081).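 Note: compound given together with 17beta-estradiol as the ER stimulus; nearly all actives have a fitted effect of over 45% in size.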 Note: potency is the fitted concentration of half-maximal effect.
The next test addresses Aromatase (Homo sapiens) (UniProt P11511). As to the kind of experiment: qHTS assay to identify aromatase inhibitors (AID 743083). Note: series mostly up to about 70 µM; nearly all actives have a fitted effect of over 55% in size.
Test [12] deals with Androgen receptor (Homo sapiens) (UniProt P10275). Put plainly: qHTS assay to identify small molecule antagonists of the androgen receptor (AR) signaling pathway (AID 743035; active = well fitted inhibition curve with a large enough effect in the signal ratio in the repeat runs, not every such curve was filed as active; the % refers to the signal ratio). The procedure, abridged: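 Fluorescence from a beta-lactamase FRET substrate (LiveBLAzer B/G, 2 h, room temperature) measured inhibition of R1881-stimulated signaling in GeneBLAzer AR-UAS-bla HEK293 cells exposed to compound for 16 h at 37C.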
Sequence of Androgen receptor (Homo sapiens) (P10275 whole entry, looked up): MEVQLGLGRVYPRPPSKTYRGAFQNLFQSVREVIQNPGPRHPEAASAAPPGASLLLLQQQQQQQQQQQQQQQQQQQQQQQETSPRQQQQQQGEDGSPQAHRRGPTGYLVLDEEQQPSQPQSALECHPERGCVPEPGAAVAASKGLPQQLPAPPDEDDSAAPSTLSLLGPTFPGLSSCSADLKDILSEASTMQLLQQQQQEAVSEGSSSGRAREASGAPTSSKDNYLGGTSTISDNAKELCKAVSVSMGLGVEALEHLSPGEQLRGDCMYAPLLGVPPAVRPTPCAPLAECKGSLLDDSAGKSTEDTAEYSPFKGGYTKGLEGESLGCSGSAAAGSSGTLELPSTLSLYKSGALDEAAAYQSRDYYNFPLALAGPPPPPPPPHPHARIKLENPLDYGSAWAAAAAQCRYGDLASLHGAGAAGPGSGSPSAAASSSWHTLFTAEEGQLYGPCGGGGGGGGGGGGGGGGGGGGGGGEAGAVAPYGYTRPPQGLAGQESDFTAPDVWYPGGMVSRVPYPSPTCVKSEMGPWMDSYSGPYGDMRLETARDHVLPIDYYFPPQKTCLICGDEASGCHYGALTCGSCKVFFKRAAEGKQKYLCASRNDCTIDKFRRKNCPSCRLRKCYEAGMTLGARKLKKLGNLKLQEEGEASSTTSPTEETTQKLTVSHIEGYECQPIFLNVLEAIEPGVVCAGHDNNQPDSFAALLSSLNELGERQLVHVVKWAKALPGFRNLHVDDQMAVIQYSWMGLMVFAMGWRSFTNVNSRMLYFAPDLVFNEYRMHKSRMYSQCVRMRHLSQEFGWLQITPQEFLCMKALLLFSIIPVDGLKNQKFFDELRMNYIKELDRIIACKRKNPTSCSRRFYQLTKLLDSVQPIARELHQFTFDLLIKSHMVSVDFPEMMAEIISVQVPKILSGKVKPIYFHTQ

Test [13] has the same target. As to the kind of experiment: qHTS assay to identify small molecule agonists of the androgen receptor (AR) signaling pathway (AID 743036; active = well fitted activation curve with a large enough effect in the signal ratio in the repeat runs, with a control signal flat, not every such curve was filed as active; the % refers to the signal ratio). An outline of the steps: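 Quantitative HTS of the Tox21 10K library in HEK293 cells bearing a stably integrated UAS-controlled beta-lactamase reporter. Compound exposure lasted 16 h at 37C. Reporter activity was detected by FRET substrate fluorescence after 2 h at room temperature.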

Test [14] shares this target. As to the kind of experiment: qHTS assay to identify small molecule agonists of the androgen receptor (AR) signaling pathway using the MDA cell line (AID 743040; note: nearly all actives have a fitted effect of over 20% in size). The procedure, abridged:
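MDA-kb2 breast carcinoma cells carrying MMTV-luciferase (responsive to AR and GR), plated 5 h then treated 16 h with compounds at 37C, 0% CO2. Read-out was ONE-Glo luminescence after 30 min at room temperature.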

Test [15] has the same target. Put plainly: qHTS assay to identify small molecule antagonists of the androgen receptor (AR) signaling pathway using the MDA cell line (AID 743042; note: nearly all actives have a fitted effect of over 55% in size). The procedure, abridged: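 MDA-kb2 breast carcinoma cells carrying MMTV-luciferase (AR/GR responsive) were co-treated with compounds and the agonist R1881 for 16 h at 37C. Inhibition read as ONE-Glo luminescence; CellTiter-Fluor fluorescence measured in parallel for cytotoxicity.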

Test [16] deals with Estrogen receptor (Homo sapiens) (UniProt P03372). As to the kind of experiment: qHTS assay to identify small molecule antagonists of the estrogen receptor alpha (ER-alpha) signaling pathway (AID 743069; active = well fitted curve in the direction sought with a large enough effect in the signal ratio in the repeat runs, not every such curve was filed as active; the % refers to the signal ratio). An outline of the steps:
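HEK293 ER-alpha-UAS-bla GripTite cells, held overnight in 2% charcoal-stripped FBS, 5,000 cells/well, preincubated 4 h, then compound plus 17beta-estradiol for 18 h at 37C. Beta-lactamase read by LiveBLAzer B/G FRET substrate, 2 h at room temperature.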

Test [17] shares this target. As to the kind of experiment: qHTS assay to identify small molecule agonists of the estrogen receptor alpha (ER-alpha) signaling pathway (AID 743075; calls by dose curve).
Test [18] has the same target. Put plainly: qHTS assay to identify small molecule agonists of the estrogen receptor alpha (ER-alpha) signaling pathway using the BG1 cell line (AID 743079). Note: nearly all actives have a fitted effect of over 20% in size. Note: potency is the fitted concentration of half-maximal effect.
Test [19] can be described thus: qHTS assay to identify small molecule antagonists of the estrogen receptor alpha (ER-alpha) signaling pathway using the BG1 cell line (AID 743080; calls by dose curve;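 note: BG1 cells stimulated with 17beta-estradiol alongside compound; series mostly up to about 70 µM; nearly all actives have a fitted effect of over 25% in size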). An outline of the steps:
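Seeding, 24 h rest, compound transfer from DMSO, 17beta-estradiol addition, 21.5 h incubation, CellTiter-Fluor (30 min, 37 C), then ONE-Glo (30 min, room temperature): this sequence was run on BG1-Luc-4E2 reporter cells.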

Sequence of Aromatase (Homo sapiens) (P11511 whole entry, looked up): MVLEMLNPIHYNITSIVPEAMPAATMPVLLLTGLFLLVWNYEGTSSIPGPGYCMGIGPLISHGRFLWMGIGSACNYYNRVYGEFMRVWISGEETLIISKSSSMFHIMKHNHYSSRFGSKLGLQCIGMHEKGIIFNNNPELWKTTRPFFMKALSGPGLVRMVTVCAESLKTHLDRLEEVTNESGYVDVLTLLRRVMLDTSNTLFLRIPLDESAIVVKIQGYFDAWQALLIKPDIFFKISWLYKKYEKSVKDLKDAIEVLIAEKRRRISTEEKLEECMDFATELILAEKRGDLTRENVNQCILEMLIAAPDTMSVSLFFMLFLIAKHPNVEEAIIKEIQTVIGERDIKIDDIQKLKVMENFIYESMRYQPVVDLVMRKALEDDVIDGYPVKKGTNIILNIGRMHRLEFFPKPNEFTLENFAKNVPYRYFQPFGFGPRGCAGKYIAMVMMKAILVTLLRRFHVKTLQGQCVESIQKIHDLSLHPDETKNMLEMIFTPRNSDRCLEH
Sequence of Estrogen receptor (Homo sapiens) (P03372 whole entry, looked up): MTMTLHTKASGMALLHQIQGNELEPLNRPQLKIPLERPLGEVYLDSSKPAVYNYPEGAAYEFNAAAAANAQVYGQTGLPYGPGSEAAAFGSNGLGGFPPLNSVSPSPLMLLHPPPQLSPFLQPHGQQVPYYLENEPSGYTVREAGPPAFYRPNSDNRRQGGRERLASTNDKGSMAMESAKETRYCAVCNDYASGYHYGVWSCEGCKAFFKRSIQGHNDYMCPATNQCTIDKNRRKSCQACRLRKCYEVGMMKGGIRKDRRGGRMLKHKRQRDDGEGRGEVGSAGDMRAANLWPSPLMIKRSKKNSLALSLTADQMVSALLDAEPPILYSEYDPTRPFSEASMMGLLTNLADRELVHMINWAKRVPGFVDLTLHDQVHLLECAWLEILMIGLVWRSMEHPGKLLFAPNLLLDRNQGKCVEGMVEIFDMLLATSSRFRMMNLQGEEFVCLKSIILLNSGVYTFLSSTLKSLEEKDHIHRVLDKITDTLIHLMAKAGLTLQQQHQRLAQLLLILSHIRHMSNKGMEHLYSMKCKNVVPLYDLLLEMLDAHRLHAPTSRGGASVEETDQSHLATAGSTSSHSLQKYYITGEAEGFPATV

On to `Cn1cnc2c1c(=O)[nH]c(=O)n2C`, for which the Potency result in test [1], in test [2], in test [3], in test [4], in test [6] and in test [7] was “inactive” each time. Further, the Potency entry (in [8]; in test [11]; in the test with Aromatase (Homo sapiens)) was “inactive” each time. Moreover, the compound was called inactive in [5], in [9] and in test [10].

As for `CC(O)COc1ccccc1` (configuration not stated), the Potency entry in test [1], in [2], in test [4], in [12], in [14] and in test [6] was “inactive” each time. Further, the Potency result (in test [15]; in [7]; in test [8]; in test [11]; with Aromatase (Homo sapiens)) was “inactive” in each case. In addition, the compound was called inactive in test [5], in [13], in [9] and in [10].

As to `CCCCOCCOCCSC#N`, the Potency entry in [1], in test [2], in [3], in test [4], in test [6] and in test [7] was “inactive” in each case. The Potency entry (in [11]; with Aromatase (Homo sapiens)) was “inactive” each time. For the same compound, the outcome in test [5] and in test [10] was inactive.

As to `CCCCOC(=O)CCCCCCCCC(=O)OCCCC`, the Potency result in test [1], in test [2], in test [4], in test [6], in test [8] and in test [16] was “inactive” in each case. Also, the Potency result (in test [17]; in [18]; in test [19]; in test [11]; with Aromatase (Homo sapiens)) was “inactive” throughout. For the same compound, the Potency in [3] was 68.6 µM (active). Besides, the compound was called inactive in test [5], in test [9] and in [10].

On to `c1ccc2[nH]c(-c3cscn3)nc2c1`, for which the Potency entry in test [1], in [12], in [14], in [6], in [15] and in test [7] was “inactive” in each case. The Potency result (in [8]; in [16]; in [17]; in test [11]; in the test with Aromatase (Homo sapiens)) was “inactive” in each case. Moreover, the Potency result in [2] was “inactive and 69 µM (active)”; in [4], “inactive and 48.6 µM (active)”; in test [18], 16.8 µM (active) and 24.5 µM (active) and 9.69 µM (active). For the same compound, the compound was called inactive in [5], in [13], in test [9] and in test [10].

Turning to `CO[C@H]1C=CO[C@@]2(C)Oc3c(C)c(O)c4c(O)c(c(/C=N/N5CCN(C)CC5)c(O)c4c3C2=O)NC(=O)/C(C)=C\C=C[C@H](C)[C@H](O)[C@@H](C)[C@@H](O)[C@@H](C)[C@H](OC(C)=O)[C@@H]1C`, the Potency entry (in test [1]; in [8]; with Aromatase (Homo sapiens)) was “inactive” each time. Besides, the Potency in test [2] is 21.1 µM (active) and 31 µM (active); in [3], 29.8 µM (active) and 24.6 µM (active); in [4] it was 26.6 µM (active) and 15.5 µM (active); in [6] it was 26.6 µM (active); in test [7], 26.6 µM (active) and 34.8 µM (active); in test [11], 23.7 µM (active) and 34.8 µM (active). Also, the compound was classed as inactive in [5], in test [9] and in test [10].

In the case of `C/C=C/c1ccc(O)c(OC)c1`, the Potency result in [1], in test [2], in test [3], in [4], in [6] and in test [7] was “inactive” throughout. The Potency entry (in test [16]; in test [17]; in test [18]; in test [19]; in test [11]; with Aromatase (Homo sapiens)) was “inactive” in each case. Further, the call in [5] and in test [10] was inactive.

For `Nc1cccc(N)c1`, the Potency entry in test [1], in test [2], in [6], in [7], in test [8] and in test [11] was “inactive” each time. In the test with Aromatase (Homo sapiens), the Potency result is “inactive”. The Potency in test [3] was 17.2 µM (active) and inactive; in test [4], 61 µM (active) and inactive. The result in test [5], in test [9] and in test [10] was inactive.

Take `O=[N+]([O-])c1ccc(O)cc1`: the Potency result in [1], in test [6], in test [16], in test [17], in test [18] and in [19] was “inactive” in each case. Further, the Potency entry (in [11]; with Aromatase (Homo sapiens)) was “inactive” in each case. In addition, the Potency was 27.3 µM (active) and 61.1 µM (active) in test [2]; “inactive and 43.3 µM (active) and 54.5 µM (active)” in test [3]; “inactive and 54.5 µM (active)” in test [4]; 61.1 µM (active) in [7]. Moreover, the compound was classed as inactive in test [5] and in [10].
